Here are results for six molecules from ChEMBL document CHEMBL1961873, “Compounds: GSK PKIS; Assays: Nanosyn kinase panel” (2012).

The target of experiment [1] is Calcium/calmodulin-dependent protein kinase type II subunit alpha (Homo sapiens) (UniProt Q9UQM7). The note with it: at 1 µM.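 Further: reported value is a mean percent inhibition of CAMK2A.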
Experiment [2] has as its target Calcium/calmodulin-dependent protein kinase type II subunit delta (Homo sapiens) (UniProt Q13557). The note with it: at 0.1 µM.
For experiment [3] the target is unchanged. The note with it: at 1 µM.
The target of experiment [4] is T1, Calcium/calmodulin-dependent protein kinase type IV (Homo sapiens) (UniProt Q16566).
T1 sequence (whole entry): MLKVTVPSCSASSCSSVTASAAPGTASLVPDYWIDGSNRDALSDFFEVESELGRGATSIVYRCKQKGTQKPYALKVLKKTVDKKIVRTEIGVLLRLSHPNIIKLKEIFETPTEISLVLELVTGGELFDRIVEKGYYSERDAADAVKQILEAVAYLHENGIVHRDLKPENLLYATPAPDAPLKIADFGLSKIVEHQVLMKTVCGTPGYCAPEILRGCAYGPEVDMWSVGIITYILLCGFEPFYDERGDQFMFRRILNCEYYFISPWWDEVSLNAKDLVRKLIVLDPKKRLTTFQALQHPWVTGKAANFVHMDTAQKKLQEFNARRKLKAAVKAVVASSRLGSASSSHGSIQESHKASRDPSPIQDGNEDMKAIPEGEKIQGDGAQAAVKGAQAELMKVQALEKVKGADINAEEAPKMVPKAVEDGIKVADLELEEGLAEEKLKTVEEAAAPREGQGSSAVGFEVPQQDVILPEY
The note with it: at 0.1 µM.

The target in experiment [5] is T1, Calcium/calmodulin-dependent protein kinase type IV (Homo sapiens). Conditions: at 1 µM.
The target in experiment [6] is T2, Serine/threonine-protein kinase Chk1 (Homo sapiens) (UniProt O14757).
T2 sequence (whole entry): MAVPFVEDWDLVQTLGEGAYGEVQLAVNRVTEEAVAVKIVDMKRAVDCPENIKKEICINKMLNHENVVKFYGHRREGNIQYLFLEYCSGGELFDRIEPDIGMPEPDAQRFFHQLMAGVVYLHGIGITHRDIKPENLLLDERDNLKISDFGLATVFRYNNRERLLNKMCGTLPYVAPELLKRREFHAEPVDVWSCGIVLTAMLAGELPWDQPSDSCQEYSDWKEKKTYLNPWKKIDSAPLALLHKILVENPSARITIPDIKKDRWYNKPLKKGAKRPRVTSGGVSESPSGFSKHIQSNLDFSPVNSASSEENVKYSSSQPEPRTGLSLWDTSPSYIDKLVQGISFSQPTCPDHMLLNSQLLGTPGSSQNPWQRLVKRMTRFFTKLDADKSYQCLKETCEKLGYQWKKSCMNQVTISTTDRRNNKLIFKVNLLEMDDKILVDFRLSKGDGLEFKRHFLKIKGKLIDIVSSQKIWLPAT
Conditions: at 0.1 µM.

Experiment [7] concerns the target T2, Serine/threonine-protein kinase Chk1 (Homo sapiens). The note with it: at 1 µM.
For experiment [8], the target named is Serine/threonine-protein kinase Chk2 (Homo sapiens) (UniProt O96017). The note with it: at 0.1 µM.
Experiment [9] shares this target. Conditions: at 1 µM.
Experiment [10] concerns the target Death-associated protein kinase 1 (Homo sapiens) (UniProt P53355). The note with it: at 0.1 µM.
Experiment [11] has the same target. The note with it: at 1 µM.
The target in experiment [12] is T3, Serine/threonine-protein kinase DCLK2 (Homo sapiens) (UniProt Q8N568).
T3 sequence (whole entry): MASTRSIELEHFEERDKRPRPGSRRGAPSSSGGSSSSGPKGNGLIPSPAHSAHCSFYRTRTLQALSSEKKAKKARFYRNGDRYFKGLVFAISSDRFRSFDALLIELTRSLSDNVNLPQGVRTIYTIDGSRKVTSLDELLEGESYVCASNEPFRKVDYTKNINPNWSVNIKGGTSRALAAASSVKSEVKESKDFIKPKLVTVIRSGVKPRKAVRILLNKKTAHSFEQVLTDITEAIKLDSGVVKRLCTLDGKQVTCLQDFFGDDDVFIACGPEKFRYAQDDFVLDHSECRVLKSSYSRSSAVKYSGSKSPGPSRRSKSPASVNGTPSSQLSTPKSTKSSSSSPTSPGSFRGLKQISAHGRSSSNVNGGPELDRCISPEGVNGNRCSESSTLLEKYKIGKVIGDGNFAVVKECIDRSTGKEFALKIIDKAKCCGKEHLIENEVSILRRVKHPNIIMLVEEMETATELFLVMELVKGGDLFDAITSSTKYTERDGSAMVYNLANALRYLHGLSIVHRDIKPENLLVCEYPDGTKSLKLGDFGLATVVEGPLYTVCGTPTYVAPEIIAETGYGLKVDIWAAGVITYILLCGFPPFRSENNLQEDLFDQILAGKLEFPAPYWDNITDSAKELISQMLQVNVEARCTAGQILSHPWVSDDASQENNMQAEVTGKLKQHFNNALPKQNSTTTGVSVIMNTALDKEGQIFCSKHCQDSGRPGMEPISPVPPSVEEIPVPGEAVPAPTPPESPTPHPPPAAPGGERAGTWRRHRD
The note with it: at 0.1 µM.

Experiment [13] has as its target T3, Serine/threonine-protein kinase DCLK2 (Homo sapiens). Conditions: at 1 µM.
Experiment [14] concerns the target MAP kinase-activated protein kinase 2 (Homo sapiens) (UniProt P49137). The note with it: at 0.1 µM.
For experiment [15] the target is unchanged. Conditions: at 1 µM.
Experiment [16] concerns the target MAP kinase-activated protein kinase 3 (Homo sapiens) (UniProt Q16644). The note with it: at 0.1 µM.
Experiment [17] has the same target. The note with it: at 1 µM.
The target in experiment [18] is Serine/threonine-protein kinase MARK1 (Homo sapiens) (UniProt Q9P0L2). The note with it: at 0.1 µM.
The target is the same in experiment [19]. The note with it: at 1 µM.
Experiment [20] has as its target MAP/microtubule affinity-regulating kinase 3 (Homo sapiens) (UniProt P27448). The note with it: at 0.1 µM.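 Further: mean percent inhibition of MARK3 kinase activity, measured within the GSK PKIS screening panel.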

Chain of MAP kinase-activated protein kinase 3 (Homo sapiens) (Q16644 whole entry, looked up): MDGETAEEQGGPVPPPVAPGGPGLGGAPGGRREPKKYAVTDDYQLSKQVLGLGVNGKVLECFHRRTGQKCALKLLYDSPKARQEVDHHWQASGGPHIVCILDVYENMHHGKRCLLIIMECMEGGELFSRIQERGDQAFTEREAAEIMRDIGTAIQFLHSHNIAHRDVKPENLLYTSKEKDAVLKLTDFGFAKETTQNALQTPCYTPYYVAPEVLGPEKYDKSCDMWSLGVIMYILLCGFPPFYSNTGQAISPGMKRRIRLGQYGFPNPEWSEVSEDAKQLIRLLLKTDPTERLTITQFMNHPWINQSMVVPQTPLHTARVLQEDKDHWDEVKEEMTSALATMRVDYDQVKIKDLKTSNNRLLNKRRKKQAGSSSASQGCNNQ
Chain of Calcium/calmodulin-dependent protein kinase type II subunit delta (Homo sapiens) (Q13557 whole entry): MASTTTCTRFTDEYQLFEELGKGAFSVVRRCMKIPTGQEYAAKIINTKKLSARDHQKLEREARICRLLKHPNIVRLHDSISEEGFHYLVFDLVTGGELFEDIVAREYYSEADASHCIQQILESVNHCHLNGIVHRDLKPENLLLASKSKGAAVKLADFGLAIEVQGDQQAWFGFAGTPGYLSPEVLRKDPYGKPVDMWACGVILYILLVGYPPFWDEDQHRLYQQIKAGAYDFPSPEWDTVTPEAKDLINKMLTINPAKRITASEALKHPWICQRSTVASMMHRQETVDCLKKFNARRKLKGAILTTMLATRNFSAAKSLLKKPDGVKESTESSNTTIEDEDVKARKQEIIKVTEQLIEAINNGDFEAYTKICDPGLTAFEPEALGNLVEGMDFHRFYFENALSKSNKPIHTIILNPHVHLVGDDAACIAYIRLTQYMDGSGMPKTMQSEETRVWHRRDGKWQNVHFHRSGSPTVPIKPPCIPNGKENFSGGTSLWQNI
Chain of Calcium/calmodulin-dependent protein kinase type II subunit alpha (Homo sapiens) (Q9UQM7 whole entry): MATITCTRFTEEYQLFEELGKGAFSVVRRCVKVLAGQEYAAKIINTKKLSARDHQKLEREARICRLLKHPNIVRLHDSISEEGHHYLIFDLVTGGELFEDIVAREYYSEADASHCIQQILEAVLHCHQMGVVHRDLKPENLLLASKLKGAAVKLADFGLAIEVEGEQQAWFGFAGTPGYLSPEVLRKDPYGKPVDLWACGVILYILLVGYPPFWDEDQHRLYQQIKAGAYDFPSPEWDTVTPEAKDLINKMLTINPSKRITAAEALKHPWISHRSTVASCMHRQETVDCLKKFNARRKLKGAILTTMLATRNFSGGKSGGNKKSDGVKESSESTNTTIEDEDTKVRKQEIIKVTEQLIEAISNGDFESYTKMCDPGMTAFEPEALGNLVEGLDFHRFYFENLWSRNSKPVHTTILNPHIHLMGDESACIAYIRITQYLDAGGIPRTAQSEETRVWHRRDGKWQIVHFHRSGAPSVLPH
Chain of Death-associated protein kinase 1 (Homo sapiens) (P53355 whole entry, looked up): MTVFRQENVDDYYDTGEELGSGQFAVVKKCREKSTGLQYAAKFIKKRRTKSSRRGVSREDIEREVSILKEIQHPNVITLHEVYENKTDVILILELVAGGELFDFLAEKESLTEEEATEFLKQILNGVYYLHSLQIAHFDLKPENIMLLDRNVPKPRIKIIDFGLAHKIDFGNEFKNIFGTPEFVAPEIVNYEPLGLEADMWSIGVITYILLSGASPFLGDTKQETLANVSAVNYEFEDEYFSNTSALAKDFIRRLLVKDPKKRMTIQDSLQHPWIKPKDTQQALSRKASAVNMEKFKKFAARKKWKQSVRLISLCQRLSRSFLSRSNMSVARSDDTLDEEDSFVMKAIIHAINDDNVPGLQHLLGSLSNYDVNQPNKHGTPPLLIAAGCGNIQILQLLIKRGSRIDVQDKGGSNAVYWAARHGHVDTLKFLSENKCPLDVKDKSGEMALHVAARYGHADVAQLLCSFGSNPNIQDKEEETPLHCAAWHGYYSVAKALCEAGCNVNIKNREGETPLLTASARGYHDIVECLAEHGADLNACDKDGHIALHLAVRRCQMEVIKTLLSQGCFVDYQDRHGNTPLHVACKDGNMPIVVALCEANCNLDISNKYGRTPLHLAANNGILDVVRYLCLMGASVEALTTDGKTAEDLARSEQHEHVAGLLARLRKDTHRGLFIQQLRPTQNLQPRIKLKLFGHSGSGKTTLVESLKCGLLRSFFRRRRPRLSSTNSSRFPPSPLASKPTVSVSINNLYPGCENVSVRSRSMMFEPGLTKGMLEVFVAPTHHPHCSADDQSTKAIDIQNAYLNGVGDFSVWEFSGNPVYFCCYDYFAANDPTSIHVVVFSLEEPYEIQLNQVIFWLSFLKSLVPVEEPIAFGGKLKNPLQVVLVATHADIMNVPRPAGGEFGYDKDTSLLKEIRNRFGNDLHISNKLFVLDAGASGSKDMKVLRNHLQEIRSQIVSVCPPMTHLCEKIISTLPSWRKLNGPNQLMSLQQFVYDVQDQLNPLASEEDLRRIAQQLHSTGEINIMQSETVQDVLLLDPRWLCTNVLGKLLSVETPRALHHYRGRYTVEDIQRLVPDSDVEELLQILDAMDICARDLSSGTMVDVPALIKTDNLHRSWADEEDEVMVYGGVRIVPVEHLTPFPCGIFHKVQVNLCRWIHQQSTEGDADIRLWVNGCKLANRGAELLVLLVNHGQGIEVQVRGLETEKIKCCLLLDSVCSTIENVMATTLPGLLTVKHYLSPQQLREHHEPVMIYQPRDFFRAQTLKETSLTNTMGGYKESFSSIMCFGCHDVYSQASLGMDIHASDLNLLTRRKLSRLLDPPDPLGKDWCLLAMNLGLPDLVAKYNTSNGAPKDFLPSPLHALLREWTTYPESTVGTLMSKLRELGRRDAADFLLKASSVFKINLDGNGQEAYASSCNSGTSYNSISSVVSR
Chain of Serine/threonine-protein kinase MARK1 (Homo sapiens) (Q9P0L2 whole entry, looked up): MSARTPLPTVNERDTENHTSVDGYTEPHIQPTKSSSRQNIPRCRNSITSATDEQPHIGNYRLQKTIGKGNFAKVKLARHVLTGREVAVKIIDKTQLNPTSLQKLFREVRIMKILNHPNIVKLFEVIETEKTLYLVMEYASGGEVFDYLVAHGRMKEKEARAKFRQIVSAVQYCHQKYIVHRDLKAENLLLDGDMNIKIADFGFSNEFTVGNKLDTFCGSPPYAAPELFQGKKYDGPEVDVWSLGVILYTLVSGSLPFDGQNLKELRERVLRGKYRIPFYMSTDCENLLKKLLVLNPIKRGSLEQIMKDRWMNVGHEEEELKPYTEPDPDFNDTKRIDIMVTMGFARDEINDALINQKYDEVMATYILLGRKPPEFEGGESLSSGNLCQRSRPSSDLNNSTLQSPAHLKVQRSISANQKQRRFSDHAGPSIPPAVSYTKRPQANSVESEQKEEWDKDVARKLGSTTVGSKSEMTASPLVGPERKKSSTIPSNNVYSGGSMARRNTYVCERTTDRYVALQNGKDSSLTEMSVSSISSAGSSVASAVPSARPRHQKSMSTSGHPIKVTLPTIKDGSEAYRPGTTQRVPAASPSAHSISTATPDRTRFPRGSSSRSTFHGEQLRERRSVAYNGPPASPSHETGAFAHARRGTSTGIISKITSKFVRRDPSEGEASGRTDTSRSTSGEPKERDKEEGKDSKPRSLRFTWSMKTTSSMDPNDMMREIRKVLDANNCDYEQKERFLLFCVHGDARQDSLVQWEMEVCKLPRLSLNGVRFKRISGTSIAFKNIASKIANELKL
Chain of MAP/microtubule affinity-regulating kinase 3 (Homo sapiens) (P27448 whole entry, looked up): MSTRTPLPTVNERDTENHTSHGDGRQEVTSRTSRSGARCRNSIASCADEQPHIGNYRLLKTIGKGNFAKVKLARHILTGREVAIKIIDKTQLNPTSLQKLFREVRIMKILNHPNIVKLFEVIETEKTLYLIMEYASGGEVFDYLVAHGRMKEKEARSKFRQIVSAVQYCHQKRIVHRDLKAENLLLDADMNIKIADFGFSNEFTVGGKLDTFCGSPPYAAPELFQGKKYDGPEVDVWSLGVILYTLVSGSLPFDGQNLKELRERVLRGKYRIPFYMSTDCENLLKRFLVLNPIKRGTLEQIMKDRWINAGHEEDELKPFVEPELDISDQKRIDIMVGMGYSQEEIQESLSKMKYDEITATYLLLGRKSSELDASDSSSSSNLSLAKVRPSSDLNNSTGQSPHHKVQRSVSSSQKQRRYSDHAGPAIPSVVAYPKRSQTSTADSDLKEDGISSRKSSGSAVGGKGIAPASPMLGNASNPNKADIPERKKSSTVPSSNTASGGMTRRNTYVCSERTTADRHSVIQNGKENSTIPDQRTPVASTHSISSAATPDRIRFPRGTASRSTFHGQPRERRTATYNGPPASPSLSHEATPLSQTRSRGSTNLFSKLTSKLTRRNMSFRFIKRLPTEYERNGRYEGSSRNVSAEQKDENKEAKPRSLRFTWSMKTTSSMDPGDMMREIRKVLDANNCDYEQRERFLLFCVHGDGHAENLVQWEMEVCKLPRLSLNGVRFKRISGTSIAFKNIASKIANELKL
Chain of Serine/threonine-protein kinase Chk2 (Homo sapiens) (O96017 whole entry): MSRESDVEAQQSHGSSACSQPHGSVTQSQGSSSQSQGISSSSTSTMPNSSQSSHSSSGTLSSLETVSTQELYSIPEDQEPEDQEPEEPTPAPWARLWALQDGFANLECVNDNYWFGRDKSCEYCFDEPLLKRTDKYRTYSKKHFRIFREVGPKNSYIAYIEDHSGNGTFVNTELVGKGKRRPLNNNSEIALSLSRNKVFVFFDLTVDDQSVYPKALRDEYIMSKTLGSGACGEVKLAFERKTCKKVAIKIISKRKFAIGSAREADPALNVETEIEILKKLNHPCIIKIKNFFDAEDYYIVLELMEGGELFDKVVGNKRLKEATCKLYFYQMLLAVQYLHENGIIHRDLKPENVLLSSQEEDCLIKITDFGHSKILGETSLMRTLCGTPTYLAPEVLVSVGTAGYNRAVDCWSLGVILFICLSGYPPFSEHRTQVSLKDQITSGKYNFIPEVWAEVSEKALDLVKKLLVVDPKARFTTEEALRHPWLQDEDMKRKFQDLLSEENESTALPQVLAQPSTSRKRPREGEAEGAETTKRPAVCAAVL

A word on the inhibition: it is the drop in the measured response relative to a control, in per cent. With `Clc1ccc(-c2nn3ncccc3c2-c2ccnc(Nc3ccccc3)n2)cc1`, the inhibition is 0.86% in experiment [1]; 1.7% in experiment [2]; 1.08% in experiment [3]; 4.89% in [4]; -0.99% in experiment [5]; -0.54% in [6]. Also, the inhibition in experiment [7] was -0.93%; in experiment [8] it was 0.52%; in [9], 1.08%; in experiment [10] it was 0.42%; in [11], -0.24%; in [12], 1.9%. For the same molecule, the inhibition in experiment [13] is 6.65%; in experiment [14] it was 0.42%; in experiment [15], -0.09%; in experiment [16] it was 22.4%; in experiment [17] it was 32.1%; in experiment [18], 1.31%. For the same molecule, the inhibition in experiment [19] was 0.37%; in experiment [20] it was -2.23%.

`O=C(Nc1n[nH]c2cc(-c3ccc(F)cc3)ccc12)C1CC1`: the inhibition is 5.83% in experiment [1]; 2.59% in [2]; 3.77% in experiment [3]; -0.12% in experiment [4]; 1.07% in experiment [5]; 8.27% in [6]. The inhibition is 10.8% in [7]; 6.26% in [8]; 6.67% in experiment [9]; 9.31% in experiment [10]; 9.97% in [11]; 1.56% in [12]. Besides, the inhibition stood at 0.81% in [13]; 4.23% in experiment [14]; 4.01% in experiment [15]; 9.47% in experiment [16]; 8.99% in [17]; 3.81% in experiment [18]. Further, the inhibition came to 5.7% in experiment [19] and 2.03% in experiment [20].

In the case of `Cc1ccc2c(-c3ccnc(Nc4ccccc4)n3)c(-c3ccc(F)cc3)nn2n1`, the inhibition in [1] is 4.16%; in experiment [2], 3.9%; in [3], 4.15%; in [4], -0.02%; in [5] it was 1.87%; in [6], 2.71%. The inhibition in [7] is 4.19%; in [8], 2.15%; in experiment [9], 2.4%; in experiment [10], 3.42%; in experiment [11], 5.85%; in [12] it was 1.21%. Moreover, the inhibition in experiment [13] is 1.97%; in [14], 1.27%; in experiment [15], 1.49%; in experiment [16], 32.5%; in experiment [17], 36%; in [18] it was 2.17%. The inhibition in experiment [19] turned out to be 2.96%; in experiment [20] it was 3.81%.

Turning to `CCNC(=O)O[C@H]1CN[C@H](C#Cc2cc3ncnc(Nc4ccc(OCc5cccc(F)c5)c(Cl)c4)c3s2)C1`, the inhibition was 3.02% in experiment [1]; 3.6% in experiment [2]; 4.34% in [3]; 2.5% in experiment [4]; 2.5% in [5]; 3.99% in [6]. Besides, the inhibition was 2.84% in experiment [7]; 2.23% in [8]; 2.55% in experiment [9]; 3.17% in [10]; 3.45% in experiment [11]; 1.18% in experiment [12]. Also, the inhibition in experiment [13] was found to be 2.85%; in experiment [14], 1.55%; in experiment [15], 1.53%; in [16], 2.87%; in [17] it was 2.32%; in [18], 1.89%. Further, the inhibition in experiment [19] was found to be 2.65%; in experiment [20], 2.76%.

As to `CCCN1CCC(c2ccc(Nc3nc(Nc4cc(F)ccc4C(N)=O)c4cc[nH]c4n3)c(OC)c2)CC1`, the inhibition in experiment [1] came out at 43.6%; in experiment [2], 20.9%; in [3] it was 71%; in [4], 7.54%; in experiment [5], 37.9%; in experiment [6] it was 0.91%. The inhibition was determined as 10.7% in experiment [7]; 58.3% in experiment [8]; 80.9% in experiment [9]; 3.52% in experiment [10]; 50% in experiment [11]; 1.99% in experiment [12]. Also, the inhibition in experiment [13] amounted to 8.21%; in [14], 1.84%; in experiment [15] it was 3.23%; in experiment [16] it was 5.33%; in experiment [17], 11.9%; in experiment [18], 9.11%. Besides, the inhibition was 50.1% in experiment [19] and 12.2% in experiment [20].

As to `COc1ccc(CNC(=O)c2ccc(-c3cc(-c4nnc(C)o4)ccc3C)cc2)cc1`, the inhibition is 0.47% in [1]; 0.75% in experiment [2]; -0.53% in [3]; -1.83% in experiment [4]; -4.17% in experiment [5]; 6.78% in experiment [6]. Besides, the inhibition turned out to be 8.82% in experiment [7]; 6.34% in [8]; 7.55% in [9]; 9.67% in experiment [10]; 10.2% in experiment [11]; 1.92% in [12]. For the same molecule, the inhibition was found to be 2.89% in [13]; 4.31% in [14]; 5.53% in experiment [15]; 14.5% in experiment [16]; 29.3% in experiment [17]; 1.53% in experiment [18]. In addition, the inhibition in experiment [19] amounted to 2.91%; in experiment [20], 1.55%.
